According to PubChem BioAssay (NCATS):
Several values for one entry are separate records, joined by “and”; a condition that tells them apart may be missing. Equal values may be shown once. Records with an inconclusive call do not appear. Activity calls are given as the source filed them. Calls come from the whole dose curve; as a rule, active = well fitted inhibition curve with a large enough effect; inconclusive = small, poorly fitted or top-dose-only effect; inactive = flat fitted curve, though single readings scatter.

Legend:
[1] = qHTS profiling for inhibitors of Plasmodium falciparum proliferation (AID 504749); note: nearly all actives have a fitted effect of over 60% in size;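 for activity, negative = inhibition: 0% = DMSO vehicle and full inhibition = artemisinin control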; details: P. falciparum in erythrocytes, SYBR Green DNA, 72 h
Outline: (§1)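 Fluorescence of SYBR Green-bound parasite DNA, read at 485/535 nm, served as the growth measure. Infected erythrocytes were cultured with compound 72 h; artemisinin (0.29 uM) and DMSO wells defined the normalization range.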

3D7 = assay: as above; details: P. falciparum in erythrocytes, SYBR Green DNA, 72 h; series mostly up to 28.7 µM
Outline: as §1

7G8 = assay: as above; details: P. falciparum in erythrocytes, SYBR Green DNA, 72 h; series mostly up to 28.7 µM
Outline: as §1

AA1029 = assay: as above; details: P. falciparum in erythrocytes, SYBR Green DNA, 72 h; series mostly up to 28.7 µM
Outline: as §1

AS120 = assay: as above; details: P. falciparum in erythrocytes, SYBR Green DNA, 72 h; series mostly up to 28.7 µM
Outline: as §1

ATS189 = assay: as above; details: P. falciparum in erythrocytes, SYBR Green DNA, 72 h; series mostly up to 28.7 µM
Outline: as §1

ATS95 = assay: as above; details: P. falciparum in erythrocytes, SYBR Green DNA, 72 h; series mostly up to 28.7 µM
Outline: as §1

C2A = assay: as above; details: P. falciparum in erythrocytes, SYBR Green DNA, 72 h; series mostly up to 28.7 µM
Outline: as §1

CP185 = assay: as above; details: P. falciparum in erythrocytes, SYBR Green DNA, 72 h; series mostly up to 28.7 µM
Outline: as §1

CP191 = assay: as above; details: P. falciparum in erythrocytes, SYBR Green DNA, 72 h; series mostly up to 28.7 µM
Outline: as §1

CP192 = assay: as above; details: P. falciparum in erythrocytes, SYBR Green DNA, 72 h; series mostly up to 28.7 µM
Outline: as §1

CP194 = assay: as above; details: P. falciparum in erythrocytes, SYBR Green DNA, 72 h; series mostly up to 28.7 µM
Outline: as §1

CP201 = assay: as above; details: P. falciparum in erythrocytes, SYBR Green DNA, 72 h; series mostly up to 28.7 µM
Outline: as §1

CP203 = assay: as above; details: P. falciparum in erythrocytes, SYBR Green DNA, 72 h; series mostly up to 28.7 µM
Outline: as §1

CP211 = assay: as above; details: P. falciparum in erythrocytes, SYBR Green DNA, 72 h; series mostly up to 28.7 µM
Outline: as §1

CP215 = assay: as above; details: P. falciparum in erythrocytes, SYBR Green DNA, 72 h; series mostly up to 28.7 µM
Outline: as §1

CP217 = assay: as above; details: P. falciparum in erythrocytes, SYBR Green DNA, 72 h; series mostly up to 28.7 µM
Outline: as §1

CP237 = assay: as above; details: P. falciparum in erythrocytes, SYBR Green DNA, 72 h; series mostly up to 28.7 µM
Outline: as §1

CP238 = assay: as above; details: P. falciparum in erythrocytes, SYBR Green DNA, 72 h; series mostly up to 28.7 µM
Outline: as §1

CP247 = assay: as above; details: P. falciparum in erythrocytes, SYBR Green DNA, 72 h; series mostly up to 28.7 µM
Outline: as §1

[2] = at 28.7 µM (top of the series), parasite line A
[3] = at 28.7 µM (top of the series), parasite line B
Potency is the fitted concentration of half-maximal effect.

CN1c2cc(O)c(N=NC(N)=O)cc2CC1S(=O)(=O)O (configuration not stated)
inactive: activity, negative = inhibition [1, 2] -0.188% | activity, negative = inhibition [1, 3] 7.8% | Potency (3D7) | Potency (7G8) | Potency (AA1029) | Potency (AS120) | Potency (ATS189) | Potency (ATS95) | Potency (C2A) | Potency (CP185) | Potency (CP191) | Potency (CP192) | Potency (CP194) | Potency (CP201) | Potency (CP203) | Potency (CP211) | Potency (CP215) | Potency (CP217) | Potency (CP237) | Potency (CP238) | Potency (CP247)

O=c1[nH]c(=O)n(C2CCCO2)cc1F (configuration not stated)
inactive: activity, negative = inhibition [1, 2] 8.19% | activity, negative = inhibition [1, 3] 12.8% | Potency (3D7) | Potency (7G8) | Potency (AA1029) | Potency (AS120) | Potency (ATS189) | Potency (ATS95) | Potency (C2A) | Potency (CP185) | Potency (CP191) | Potency (CP192) | Potency (CP194) | Potency (CP201) | Potency (CP203) | Potency (CP211) | Potency (CP217) | Potency (CP237) | Potency (CP238) | Potency (CP247)

C[C@H]1C[C@@H]2[C@@H]([C@@H](O)C[C@@]3(C)[C@H]2CC[C@]3(O)C(=O)CO)[C@@]2(C)C=CC(=O)C=C12
inactive: activity, negative = inhibition ([1]; at 12.8 µM (top of the series), parasite line A) -0.344% | activity, negative = inhibition ([1]; at 12.8 µM (top of the series), parasite line B) -25.6% | Potency (3D7) | Potency (7G8) | Potency (AA1029) | Potency (AS120) | Potency (ATS189) | Potency (ATS95) | Potency (C2A) | Potency (CP185) | Potency (CP191) | Potency (CP192) | Potency (CP194) | Potency (CP201) | Potency (CP203) | Potency (CP211) | Potency (CP215) | Potency (CP217) | Potency (CP237) | Potency (CP238) | Potency (CP247)

CC(C)(C)NC(=O)[C@H]1CN(Cc2cccnc2)CCN1C[C@@H](O)C[C@@H](Cc1ccccc1)C(=O)N[C@H]1c2ccccc2C[C@H]1O
active: Potency (C2A) 10 µM | Potency (CP191) 8.91 µM | Potency (CP192) 10.7 µM | Potency (CP194) 15.1 µM | Potency (CP201) 16.9 µM | Potency (CP215) 15.1 µM | Potency (CP217) 11.2 µM | Potency (CP237) 8.91 µM | Potency (CP247) 11.2 µM

COC(=O)C1=C(C)NC(C)=C(C(=O)OCCN2CCN(C(c3ccccc3)c3ccccc3)CC2)C1c1cccc([N+](=O)[O-])c1 (configuration not stated)
active: Potency ([1]; parasite line A) 3.16 µM | Potency ([1]; parasite line B) 3.98 µM | Potency (7G8) 1.41 µM | Potency (AA1029) 2.24 µM | Potency (AS120) 2 µM | Potency (ATS189) 1.58 µM | Potency (ATS95) 2.51 µM | Potency (C2A) 3.55 µM | Potency (CP185) 4.47 µM | Potency (CP191) 3.16 µM | Potency (CP192) 4.78 µM | Potency (CP194) 5.36 µM | Potency (CP201) 7.57 µM | Potency (CP203) 3.79 µM | Potency (CP211) 3.79 µM | Potency (CP215) 3.38 µM | Potency (CP217) 3.16 µM | Potency (CP237) 3.16 µM | Potency (CP238) 2.51 µM | Potency (CP247) 3.98 µM

Nc1ccn([C@@H]2CS[C@H](CO)O2)c(=O)n1
inactive: activity, negative = inhibition [1, 2] 3.35% and 3.28% | activity, negative = inhibition [1, 3] 12% and -4.61% | Potency (3D7) | Potency (7G8) | Potency (AA1029) | Potency (AS120) | Potency (ATS189) | Potency (ATS95) | Potency (C2A) | Potency (CP185) | Potency (CP191) | Potency (CP192) | Potency (CP194) | Potency (CP201) | Potency (CP203) | Potency (CP211) | Potency (CP215) | Potency (CP217) | Potency (CP237) | Potency (CP238) | Potency (CP247)

CCC1=C[C@@H]2CN(C1)Cc1c([nH]c3ccccc13)[C@@](C(=O)OC)(c1cc3c(cc1OC)N(C)[C@@H]1[C@@](O)(C(=O)OC)[C@H](OC(C)=O)[C@]4(CC)C=CCN5CC[C@]31[C@@H]54)C2
active: Potency ([1]; parasite line A) 3.16 µM | Potency ([1]; parasite line B) 5.01 µM | Potency (3D7) 3.16 µM | Potency (7G8) 2.24 µM | Potency (AA1029) 1.58 µM | Potency (AS120) 1.41 µM | Potency (ATS189) 1.78 µM | Potency (ATS95) 2 µM | Potency (C2A) 1.26 µM | Potency (CP185) 3.16 µM | Potency (CP191) 3.98 µM | Potency (CP192) 4.26 µM | Potency (CP194) 3.38 µM | Potency (CP201) 4.78 µM | Potency (CP203) 3.01 µM | Potency (CP211) 3.38 µM | Potency (CP215) 2.13 µM | Potency (CP217) 2.51 µM | Potency (CP237) 3.98 µM | Potency (CP238) 2.82 µM | Potency (CP247) 3.55 µM

COc1c(N2C[C@@H]3CCCN[C@H]3C2)c(F)cc2c(=O)c(C(=O)O)cn(C3CC3)c12
inactive: activity, negative = inhibition [1, 2] -20.4% | activity, negative = inhibition [1, 3] -3.01% | Potency (3D7) | Potency (AA1029) | Potency (AS120) | Potency (ATS189) | Potency (ATS95) | Potency (C2A) | Potency (CP185) | Potency (CP191) | Potency (CP192) | Potency (CP194) | Potency (CP201) | Potency (CP203) | Potency (CP211) | Potency (CP215) | Potency (CP217) | Potency (CP238) | Potency (CP247)
